According to PubChem BioAssay (NCATS):
Unmarked numbers belong to inactive results. Records with an inconclusive call do not appear. Entries that show only a call come without a potency. Active and inactive are the calls of the source. Unless noted, the call rests on the fitted dose curve; in most records, active means well fitted curve in the direction sought with a large enough effect; inconclusive means small, poorly fitted or top-dose-only effect, or another doubt; inactive means no such curve, though single readings can be large; an effect the other way counts as inactive or inconclusive.

Columns and labels:
[1] = Confirmation and Secondary Assay for Modulators of Hemoglobin Beta Chain Splicing at IVS2 654 locus (AID 910); settings: HeLa EGFP-654 splicing reporter, GFP fluorescence, 48 h; series mostly up to 38.3 µM;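 further: HeLa cells stably carrying EGFP split by mutant beta-globin IVS2-654 intron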
How it was run: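 HeLa cells stably expressing EGFP interrupted by β-globin IVS2-654 intron, seeded overnight in Opti-MEM/2% FCS, then treated 2 days at 37 °C. Restored splicing read as total peak GFP intensity per well by laser scanning cytometry (488 nm excitation, 500–520 nm emission); 500 nM antisense PNA as control.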

[2] = Confirmation and Secondary Assay for Modulators of Hemoglobin Beta Chain Splicing at IVS2 705 locus (AID 930); settings: HeLa EGFP-705 splicing reporter, GFP fluorescence, 48 h; series mostly up to 38.3 µM;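 further: HeLa cells stably expressing the EGFP-705 splicing reporter; GFP fluorescence per well restored by corrected splicing of the IVS2-705 intron in EGFP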
How it was run: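 Secondary splice-site specificity test uses HeLa expressing CMV-driven EGFP interrupted by IVS2-705; cells were treated 2 days at 37C with 500 nM antisense PNA as positive control.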

[3] = qHTS Assay for Identification of Small Molecule Agonists for Hypoxia Response Element Signaling Pathway (AID 914; active means well fitted activation curve with a large enough effect in the signal ratio, with a control signal flat, not every such curve was filed as active; the % refers to the signal ratio; further: potency means the concentration at half of the fitted maximal effect); settings: ME-180 (cervical carcinoma) HRE-bla reporter, beta-lactamase ratio, CoCl2, 17 h; activation: hits give high values
How it was run: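 qHTS titration; ME-180 HRE-bla cells; EC50 CoCl2 co-treatment, 17 h at 37 degrees Celsius; CCF4 dye, ex 405nm, em 460nm and 530nm; %Activity from ratio; AC50.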

[4] = target: Cytochrome P450 2C9 (Homo sapiens) (UniProt P11712); test: qHTS Assay for Inhibitors and Substrates of Cytochrome P450 2C9 (AID 883); settings: recombinant CYP2C9, luciferin-H luminescence, 60 min; series mostly up to 57.1 µM; further: nearly all actives have a fitted effect of over 60% in size; further: potency means the concentration at half of the fitted maximal effect
Chain of Cytochrome P450 2C9 (Homo sapiens) (P11712 whole entry, looked up): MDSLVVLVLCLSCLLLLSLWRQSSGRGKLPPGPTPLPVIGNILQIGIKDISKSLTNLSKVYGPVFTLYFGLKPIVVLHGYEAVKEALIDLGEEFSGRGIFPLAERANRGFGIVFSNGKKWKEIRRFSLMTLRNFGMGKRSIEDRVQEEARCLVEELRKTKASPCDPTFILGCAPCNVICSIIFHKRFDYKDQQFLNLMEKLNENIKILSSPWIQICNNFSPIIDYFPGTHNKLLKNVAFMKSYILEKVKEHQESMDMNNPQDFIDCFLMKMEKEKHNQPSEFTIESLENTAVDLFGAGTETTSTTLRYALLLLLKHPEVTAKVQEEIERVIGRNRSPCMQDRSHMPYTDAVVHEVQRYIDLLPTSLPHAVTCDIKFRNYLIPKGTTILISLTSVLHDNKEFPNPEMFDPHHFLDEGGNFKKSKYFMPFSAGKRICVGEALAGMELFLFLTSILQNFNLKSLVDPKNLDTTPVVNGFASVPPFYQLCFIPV
How it was run: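 Human CYP2C9 (10nM) with Luciferin-H at 100uM (its KM) in 25mM KPO4; compound preincubated 10 min at 37C, then NADPH regeneration for 60 min at 37C. Luciferin read by luminescence after detection reagent; normalized to 57uM sulphaphenazole as full inhibition.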

[5] = target: Cytochrome P450 2D6 (Homo sapiens) (UniProt P10635); test: qHTS Assay for Inhibitors and Substrates of Cytochrome P450 2D6 (AID 891); settings: recombinant CYP2D6, luciferin-ME EGE luminescence; series mostly up to 57.1 µM; further: potency means the concentration at half of the fitted maximal effect; nearly all actives have a fitted effect of over 60% in size
Chain of Cytochrome P450 2D6 (Homo sapiens) (P10635 whole entry, looked up): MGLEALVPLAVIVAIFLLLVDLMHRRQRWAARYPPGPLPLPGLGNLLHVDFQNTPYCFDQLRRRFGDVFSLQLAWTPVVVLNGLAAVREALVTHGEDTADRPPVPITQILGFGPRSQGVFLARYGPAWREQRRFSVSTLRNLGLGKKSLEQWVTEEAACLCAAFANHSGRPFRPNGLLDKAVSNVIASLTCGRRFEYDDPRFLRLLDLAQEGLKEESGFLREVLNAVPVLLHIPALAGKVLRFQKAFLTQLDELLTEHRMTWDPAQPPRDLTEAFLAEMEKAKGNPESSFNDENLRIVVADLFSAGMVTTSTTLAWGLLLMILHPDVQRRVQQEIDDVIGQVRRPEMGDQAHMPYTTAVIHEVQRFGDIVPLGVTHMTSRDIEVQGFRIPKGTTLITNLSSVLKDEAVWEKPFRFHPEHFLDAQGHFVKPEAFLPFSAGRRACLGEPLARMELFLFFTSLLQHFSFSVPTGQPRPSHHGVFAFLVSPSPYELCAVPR
How it was run: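 Human CYP2D6 (5 nM) with 30 uM Luciferin-ME EGE (at Km) in 100 mM KPO4, compound preincubated 10 min, then NADPH regeneration system for 60 min at room temperature. Luciferin read by luminescence; normalized to 1.43 uM quinidine.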

[6] = target: Cytochrome P450 3A4 (Homo sapiens) (UniProt P08684); test: qHTS Assay for Inhibitors and Substrates of Cytochrome P450 3A4 (AID 884); settings: recombinant CYP3A4, Luciferin-PPXE luminescence; series mostly up to 57.1 µM; further: nearly all actives have a fitted effect of over 50% in size; further: potency means the concentration at half of the fitted maximal effect
Chain of Cytochrome P450 3A4 (Homo sapiens) (P08684 whole entry, looked up): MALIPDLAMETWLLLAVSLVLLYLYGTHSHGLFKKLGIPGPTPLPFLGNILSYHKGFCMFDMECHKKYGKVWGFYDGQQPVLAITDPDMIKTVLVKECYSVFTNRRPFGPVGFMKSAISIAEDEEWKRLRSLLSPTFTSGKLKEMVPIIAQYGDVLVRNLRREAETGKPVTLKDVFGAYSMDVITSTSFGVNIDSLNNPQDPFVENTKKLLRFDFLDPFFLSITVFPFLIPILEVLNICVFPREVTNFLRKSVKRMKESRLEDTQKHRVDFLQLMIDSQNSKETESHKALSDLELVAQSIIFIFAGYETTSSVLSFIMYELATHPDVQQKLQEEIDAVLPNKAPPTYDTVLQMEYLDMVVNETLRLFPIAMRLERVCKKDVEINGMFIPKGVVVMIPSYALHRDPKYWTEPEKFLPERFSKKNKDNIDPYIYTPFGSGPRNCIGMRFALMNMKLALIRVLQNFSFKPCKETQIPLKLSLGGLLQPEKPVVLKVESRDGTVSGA
How it was run: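 20 nM human CYP3A4 with 25 uM Luciferin-PPXE (at KM) in 200 mM KPO4, preincubated 10 min with compound; NADPH regeneration started a 60 min RT reaction. Luciferin detected by luminescence, normalized to 57 uM ketoconazole as full inhibition.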

[7] = target: Cytochrome P450 2C19 (Homo sapiens) (UniProt P33261); test: qHTS Assay for Inhibitors and Substrates of Cytochrome P450 2C19 (AID 899); settings: recombinant CYP2C19, luciferin-H EGE luminescence; series mostly up to 57.1 µM; further: nearly all actives have a fitted effect of over 60% in size; further: potency means the concentration at half of the fitted maximal effect
Chain of Cytochrome P450 2C19 (Homo sapiens) (P33261 whole entry, looked up): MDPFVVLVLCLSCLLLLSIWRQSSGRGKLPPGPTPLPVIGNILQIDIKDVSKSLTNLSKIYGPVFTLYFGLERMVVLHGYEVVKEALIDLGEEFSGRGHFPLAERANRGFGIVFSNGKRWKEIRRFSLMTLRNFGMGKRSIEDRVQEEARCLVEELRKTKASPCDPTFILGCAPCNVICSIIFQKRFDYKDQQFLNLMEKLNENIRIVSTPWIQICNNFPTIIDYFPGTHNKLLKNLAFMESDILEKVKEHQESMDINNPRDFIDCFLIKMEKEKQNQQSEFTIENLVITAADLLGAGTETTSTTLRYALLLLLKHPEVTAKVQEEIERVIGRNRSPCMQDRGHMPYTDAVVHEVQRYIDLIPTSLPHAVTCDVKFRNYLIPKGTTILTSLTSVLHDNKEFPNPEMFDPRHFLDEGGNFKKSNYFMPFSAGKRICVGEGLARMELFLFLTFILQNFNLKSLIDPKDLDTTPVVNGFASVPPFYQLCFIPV
How it was run: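 5 nM human CYP2C19 with 10uM Luciferin-H EGE (at KM) in 50mM KPO4, compound preincubated 10 min at 37C, then NADPH regeneration for 60 min at 37C. Luciferin read by luminescence after detection reagent; normalized to 57uM ketoconazole as full inhibition.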

[8] = target: DNA dC->dU-editing enzyme APOBEC-3G (Homo sapiens) (UniProt Q9HC16); test: qHTS for inhibitors of Vif-A3G interactions: Validation (AID 588379); settings: Vif-A3G protein interaction assay; series mostly up to 46.1 µM
Chain of DNA dC->dU-editing enzyme APOBEC-3G (Homo sapiens) (Q9HC16 whole entry, looked up): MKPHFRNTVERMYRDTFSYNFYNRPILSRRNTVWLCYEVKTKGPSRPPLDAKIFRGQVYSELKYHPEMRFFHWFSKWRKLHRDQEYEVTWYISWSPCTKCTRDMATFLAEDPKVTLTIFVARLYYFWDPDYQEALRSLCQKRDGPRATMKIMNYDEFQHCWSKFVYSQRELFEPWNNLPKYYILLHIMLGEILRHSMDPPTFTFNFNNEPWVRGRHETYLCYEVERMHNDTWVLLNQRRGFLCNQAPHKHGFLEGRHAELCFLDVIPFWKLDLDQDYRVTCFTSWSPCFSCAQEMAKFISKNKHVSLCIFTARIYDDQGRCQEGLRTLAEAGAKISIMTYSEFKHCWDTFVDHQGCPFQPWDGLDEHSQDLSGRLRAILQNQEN
How it was run: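 HeLa cells stably expressing Vif and A3G-eYFP, 700 cells/well, incubated overnight at 37 deg C, then exposed to compound overnight at 37 deg C. Inhibition of Vif-mediated degradation read as increased yellow fluorescence (Ex 488/Em 500-530) by laser-scanning cytometry.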

[9] = target: Rap guanine nucleotide exchange factor 3 (Homo sapiens) (UniProt O95398); test: Counterscreen qHTS for antagonist of cAMP-regulated guanine nucleotide exchange factor 3 (EPAC1) (AID 1645888); settings: Rap1B-BODIPY-GDP nucleotide exchange, fluorescence; series mostly up to 154 µM;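 further: fluorescence loss as bound BODIPY-GDP is released from Rap1B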
Chain of Rap guanine nucleotide exchange factor 3 (Homo sapiens) (O95398 whole entry, looked up): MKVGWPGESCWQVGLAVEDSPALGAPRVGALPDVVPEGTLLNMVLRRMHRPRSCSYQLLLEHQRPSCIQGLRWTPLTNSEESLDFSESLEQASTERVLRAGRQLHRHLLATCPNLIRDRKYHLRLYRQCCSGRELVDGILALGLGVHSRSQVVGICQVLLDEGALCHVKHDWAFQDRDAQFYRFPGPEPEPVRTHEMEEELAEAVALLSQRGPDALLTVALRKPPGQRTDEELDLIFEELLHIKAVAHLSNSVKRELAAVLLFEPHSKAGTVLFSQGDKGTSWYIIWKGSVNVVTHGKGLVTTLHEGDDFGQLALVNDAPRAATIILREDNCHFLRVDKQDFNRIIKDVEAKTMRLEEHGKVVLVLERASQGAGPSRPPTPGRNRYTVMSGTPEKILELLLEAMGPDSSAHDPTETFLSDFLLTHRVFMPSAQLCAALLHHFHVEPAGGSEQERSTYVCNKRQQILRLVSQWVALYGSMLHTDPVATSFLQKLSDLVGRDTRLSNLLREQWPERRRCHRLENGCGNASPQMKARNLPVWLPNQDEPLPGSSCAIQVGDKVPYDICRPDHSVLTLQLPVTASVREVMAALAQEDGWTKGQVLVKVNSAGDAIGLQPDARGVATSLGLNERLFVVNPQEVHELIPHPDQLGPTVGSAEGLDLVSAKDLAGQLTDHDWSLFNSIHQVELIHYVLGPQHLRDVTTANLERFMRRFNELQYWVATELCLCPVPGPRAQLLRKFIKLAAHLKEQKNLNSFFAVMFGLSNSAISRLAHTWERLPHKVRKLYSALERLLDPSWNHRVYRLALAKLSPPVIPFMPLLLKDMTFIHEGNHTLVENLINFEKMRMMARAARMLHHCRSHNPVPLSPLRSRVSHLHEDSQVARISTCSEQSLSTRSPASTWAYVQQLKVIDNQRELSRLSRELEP
How it was run: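 Rap1B–BODIPY-GDP (250 nM) with 50 uM GDP; compounds pin-transferred to 9.74 nM–152 uM final (activator) or from 7.32 nM upwards (inhibitor). Fluorescence Ex/Em 480/540 nm read at 5 and 30 min, then after adding cAMP or buffer, at room temperature.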

[10] = target: Rap guanine nucleotide exchange factor 3 (Homo sapiens) (UniProt O95398); test: Counterscreen qHTS for agonist of cAMP-regulated guanine nucleotide exchange factor 3 (EPAC1) (AID 1645889); settings: EPAC1 Rap1B-BODIPY-GDP exchange, fluorescence; series mostly up to 30.8 µM; further: nearly all actives have a fitted effect of over 40% in size
From the text: Assay Provider (PI): Xiaodong Cheng Ph.D. The University of Texas Medical Branch, […], TX MLPCN Grant: NS066510 In multi-cellular eukaryotic organisms, the effects of cAMP are transduced by two ubiquitously-expressed intracellular cAMP receptors, the classic protein kinase A/cAMP-dependent protein kinase (PKA/cAPK) and the more recently discovered exchange protein directly activated by cAMP/cAMP-regulated guanine nucleotide exchange factor (EPAC/cAMP-GEF). Both PKA and EPAC are ubiquitously expressed in all tissues, and an increase in intracellular cAMP levels will lead to the activation of both PKA and EPAC. […] This qHTS will be used to screen the Molecular Libraries Small Molecule Repository (MLSMR) as a concentration-titration series using the NCGC unique quantitative screening (qHTS) platform to find activators for EPAC1. […] Activators are identified by monitoring the change in fluorescence signal as the exchanged free BODIPY-GDP has a reduced fluorescence compared to Rap1-bound BODIPY-GDP. […]
EPAC1 Counterscreen PROTOCOL TABLE SEQUENCE No. (e.g., 1, 2, 3, etc.); […] […] Fluorescence. (Read 1), Ex/Em = 480 nm / 540 nm. […] Fluorescence. (Read 2), Ex/Em = 480 nm/ 540 nm. […] Fluorescence. (Read 3), Ex/Em = 480 nm / 540 nm. […] Fluorescence. (Read 4), Ex/Em = 480 nm / 540 nm. […]

COc1ccc2[nH]cc(CCNc3ccnc(-c4cccc(NS(C)(=O)=O)c4)n3)c2c1
Potency [1]: inactive | outcome [2]: inactive

Cc1cnc(CNc2cc(-c3ccoc3)ncn2)cn1
Potency [1]: inactive | outcome [2]: inactive

CNc1ncnc2ccc(-c3cccc(NS(C)(=O)=O)c3)cc12
Potency [1]: inactive | outcome [2]: inactive

COCC(=O)N1CCC2(CCN(Cc3ccc(C#N)cc3)CC2)CC1
activation [3]: 4.64%

CNc1nc(-c2ccccc2C(F)(F)F)nc2ccccc12
Potency [1]: inactive | outcome [2]: inactive

Cn1cccc1C(=O)N1CCC2(CCCN(Cc3ccncc3)C2)CC1
Potency [4]: 1.58 µM (active) | Potency [5]: 7.94 µM (active)

Cc1cnc(CNc2ncnc3ccc(-c4ccccc4CN(C)C)cc23)cn1
activity change, negative = inhibition [4]: 39% [at 2.29 µM] | Potency [5]: 2.51 µM (active) | Potency [1]: inactive | outcome [2]: inactive

CC(=O)NCCNc1nc(-c2ccc(N(C)C)cc2)nc2ccccc12
outcome [2]: inactive

CN(C)c1ccc(-c2nc(N(C)C)c3ccccc3n2)cc1
activity change, negative = inhibition [4]: 118% [at 2.29 µM] | Potency [5]: 7.94 µM (active) | Potency [1]: inactive | outcome [2]: inactive

N#Cc1ccc(CN2CC3(CCN(C(=O)c4cnccn4)CC3)C2)cc1
Potency [3]: 3.16 µM (active)

COc1ccccc1CN1CCCC2(CCN(C(=O)c3csnn3)CC2)C1
activation [3]: 12.1%

COc1ccc(CNc2cc(-c3ccccc3CN(C)C)ncn2)c(OC)c1
Potency [1]: inactive | outcome [2]: inactive

CC(=O)NCCNc1ncncc1-c1ccccc1C(F)(F)F
outcome [2]: inactive

Cc1cccc(CNc2ncnc3ccc(-c4c(C)noc4C)cc23)c1
Potency [6]: 0.794 µM (active) | Potency [7]: 5.01 µM (active) | Potency [1]: inactive | outcome [2]: inactive

Cc1cc(OC(=O)c2c(C)cc(O)cc2O)cc(O)c1C(=O)O
Potency [6]: 12.6 µM (active) | Potency [1]: inactive | outcome [2]: inactive

COc1cc(C)c2c(c1C=O)Oc1c(c(C)c(O)c3c1C(O)OC3=O)OC2=O (stereo unspecified)
Potency [6]: 12.6 µM (active) | Potency [1]: inactive | outcome [2]: inactive

O=c1c(-c2cc(F)cc(F)c2)nc2cncnc2n1Cc1ccccc1Cl
Potency [4]: 3.98 µM (active) | Potency [7]: 1.58 µM (active)

COc1ccc(CNc2cc(-c3ccccc3C)ncn2)c(OC)c1
activation [3]: 2.85%

O=C1C=C(O)c2ccccc2C1=O
Potency [1]: inactive | outcome [2]: inactive

Clc1cccc2c1CN(C1=NCCN1)C2
outcome [8]: inactive

N[C@H](C(=O)O)c1ccc(O)c(C(=O)O)c1
Potency [7]: inactive | outcome [8]: inactive

O=C(c1cccc(F)c1)N1CCC2(CCCN(c3cccc(-c4ccccc4)c3)C2)CC1
Potency [7]: 7.94 µM (active)

CS(=O)(=O)c1ccc(Cn2c3c(c4cc(F)cc(F)c42)CCC[C@H]3CC(=O)O)cc1
outcome [8]: inactive

CN(C)Cc1ccccc1-c1ccc2ncnc(N3CCOCC3)c2c1
Potency [1]: inactive | outcome [2]: inactive

CCCCCCCCCCCCCC(=O)O[C@H](CC(=O)O)C[N+](C)(C)C
outcome [8]: inactive

Cc1ccccc1-c1nc(N(C)Cc2ccco2)c2ccccc2n1
Potency [5]: 3.16 µM (active)

N#CCCn1c(=O)c(-c2cccs2)nc2cnc(N3CCOCC3)nc21
activation [3]: 21.6%

COc1cccc(-c2ccc3ncnc(NCc4ccccc4OC)c3c2)c1
Potency [1]: inactive | outcome [2]: inactive

O=c1c(-c2ccc(Cl)cc2)nc2cncnc2n1Cc1ccccc1Cl
Potency [7]: 3.98 µM (active) | activation [3]: 25.2%

OC[C@H]1O[C@@H](n2cnc3c(NCc4ccco4)ncnc32)[C@H](O)[C@@H]1O
Potency [6]: inactive | outcome [8]: inactive

COc1cccc(Nc2ncc3nc(-c4cn(C)c5ccccc45)c(=O)n(C[C@H]4CCCO4)c3n2)c1
Potency [4]: inactive

CCCCCc1c2c(cc(O)c1C(=O)O)OC(=O)c1cc(C(=O)CCCC)c(OC)cc1O2
outcome [9]: inactive | outcome [10]: inactive

COc1ccc(CNc2ncnc3ccc(-c4c(C)noc4C)cc23)c(OC)c1
Potency [6]: 3.16 µM (active) | Potency [3]: 2 µM (active)
